Only a selection was taken, and hits are over-represented in it overall.
Pf Dd2 growth: Plasmodium falciparum Dd2 growth inhibition; Potency, µM (doses to about 28.9 µM), actives largely listed as inhibitors; hit rate 4.3% among 120,000; P. falciparum Dd2 growth, SYBR Green, 72 h; AID 1347417; active means well fitted inhibition curve with a large enough effect; further: nearly all actives have a fitted effect of over 65% in size
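Infected erythrocytes (Dd2, 0.3% parasitemia, 2.5% hematocrit final) are added to compound in RPMI-1640/Albumax II medium, grown 72 h at 37C in low oxygen, then lysed with saponin/Triton-X containing SYBR Green and read by fluorescence.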
A number is an active result; n = inactive; ! = not active in a repeat; [ ] = remark or other dose.

SMILES | Pf Dd2 growth
CC(=O)N1CCN(c2cc(-c3noc([C@@H]4CCCN4Cc4ccccc4C)n3)ccn2)CC1 | 12.6µM
CCNC(=O)NCC1c2cc(OC)c(OC)cc2CCN1C(=O)Nc1ccccc1OC (stereo not drawn) | n
CC(C)(C)C(=O)N1CCC(c2nn(-c3ccc(Cl)cc3)c(=O)[nH]2)CC1 | 8.9µM
CCc1ccc(CN(C)C(C(=O)O)c2c(OC)cccc2OC)nc1 (stereo not drawn) | n
CN(Cc1ccccc1)Cc1c(O)ccc2c(=O)c(-c3ccccc3)c(C(F)(F)F)oc12 | 4µM
COc1cccc(CC(=O)N2CCC(n3cc(-c4nc(-c5ccccc5)no4)nn3)CC2)c1 | n
CCOc1cc(=O)n2c(c1C(=O)Nc1cccc(C)c1)CCCC2 | n
CCOc1ccc(CCNC(=O)Cn2cccc2-c2nc(-c3ccccc3)no2)cc1OCC | n
O=c1cc(CN2CCCCC2c2ccccn2)[nH]c2ccc(F)cc12 (stereo not drawn) | n
CS(=O)(=O)N1CCC(C2CCN(C(=O)c3ccc(Cl)s3)C2)CC1 (stereo not drawn) | n
O=C(C[C@H]1NC(=O)c2ccccc2NC1=O)Nc1ccncc1 | n
COc1cccc(C(CC(=O)NC2CCCCC2)c2c[nH]c3ccccc23)c1OC (stereo not drawn) | n
Cc1ccccc1Nc1c(-c2ccc(Cl)s2)nc2c(C)cccn12 | n
O=C(Cc1ccsc1)N1CC(c2nnc(-c3ccncc3)o2)C2(CCOCC2)C1 (stereo not drawn) | n
CS(=O)(=O)N1CCC(C2CCN(C(=O)Cc3cccc(F)c3)C2)CC1 (stereo not drawn) | n
CC(C)CCN1C(=O)CC[C@]2(C(=O)NC3CC3)CCCC[C@@H]12 | n
COc1cccc(-c2cc(C3CCN(C(=O)Nc4cccc(SC)c4)CC3)[nH]n2)c1 | n
O=C(Cn1cccc1-c1nc(-c2ccccc2)no1)NCc1ccc(Cl)cc1 | n
CC(C)Nc1ccnc(N2CCN(Cc3ccccc3F)C(CCO)C2)n1 (stereo not drawn) | n
COc1ccc(OC)c(C2CC(=O)c3c([nH]c(C(=O)OC4CCC(C)CC4)c3C)C2)c1 (stereo not drawn) | 10µM
Cc1ccc(C)c(N2CCN(C(=O)C(CC(C)C)NS(=O)(=O)c3ccc4nc(C)sc4c3)CC2)c1 (stereo not drawn) | 7.94µM
Cc1nn(C)c(C)c1CCCN(C)C(=O)C1N(C(C)C)C(=O)C12CCCCC2 (stereo not drawn) | n
CCCc1noc(-c2cn(C3CCN(C(=O)c4ccc(OC)nc4OC)CC3)nn2)n1 | n
COc1ccccc1CNC(=O)c1ccc(Cn2c(SCc3ccccc3)nc3cccnc32)cc1 | 8.91µM
CN(C)C(=O)c1cccnc1OC1CCN(C(=O)c2ccc(OC(F)(F)F)cc2)C1 (stereo not drawn) | n
SMILES | Pf Dd2 growth
CCc1nc2c(c(-c3ccc(Cl)cc3)n1)CN(C(=O)c1ccc(F)cc1)CC2 | n
Cc1ccc2[nH]c(=O)c3cc(C(=O)NCCCN4CCC(C)CC4)sc3c2c1 | 8.9µM
O=C1N(CCc2ccccc2)c2ccccc2C12CCN(CC1CC1)C2 (stereo not drawn) | 5µM!
COc1ccccc1OC1(C(=O)O)CCN(Cc2ccccc2F)CC1 | n
COc1cccc(C(=O)NCCC2CCN(C(=O)Nc3cccc(C)c3)CC2)c1 | n
Cc1ccc(CCNC(=O)c2ccc(CSc3nc4ccncc4n3Cc3ccc(F)cc3)cc2)cc1 | 4.47µM
Cn1cc(-c2cc(=O)c3ccnc(NC4CCOCC4)c3o2)cn1 | n
CC(C)N1CC[C@@H]2[C@H]1C(=O)NC[C@H](CCC(=O)NCc1cccs1)N2C | n
Cc1cc(=O)n(CC(=O)Nc2ccc(C)c(F)c2)c(N2CCOCC2)n1 | n
O=C1CC2CCN(CC3CCNC3)CC2CCN1 (stereo not drawn) | n
COCCNc1nc2c(S(=O)(=O)c3ccc(C)c(C)c3)nnn2c2ccc(Cl)cc12 | n
CN1c2cc(C(=O)Nc3ccc(Br)cc3)ccc2C(=O)N2CCCCCC21 (stereo not drawn) | n
O=C(CCCc1ccccc1)N1CCC2(CC1)CC(N(Cc1ccccc1)C1CC1)CCO2 (stereo not drawn) | n
COC(=O)c1cnc2c(c1)n(CCCn1cnnn1)c(=O)n2C1CCCCC1 | n
CC1=C[C@@H](CO)[C@H](C(C)C)C[C@H]1Cc1nnc(-c2ccc(N(C)C)cc2)o1 | 2µM
COc1cccc(NC(=O)C2CCN(S(=O)(=O)c3cc(-c4noc(C)n4)ccc3C)CC2)c1 | 10µM
CCCn1c(C)cnc1CC1CCCN(S(=O)(=O)CCC)C1 (stereo not drawn) | n
O=C(c1ccc2cc[nH]c2c1)N1CCC(N2C(=O)C3(CCCCC3)C2c2ccncc2)CC1 (stereo not drawn) | 7.1µM
O=C(CC1CCN(C(=O)C2(c3ccccc3)CC2)C1)NC1CC1 (stereo not drawn) | n
CN1C(=O)CC(C(=O)O)C12CCN(C(=O)c1ccc3c(c1)CCC3)CC2 (stereo not drawn) | n
COc1cccc(OCc2nc3ccccc3n2Cc2ccccc2)c1 | n[5.79 µM]
COC(=O)CNC(=O)C1=NOC2CN(C(=O)c3ccn(C)n3)CC12 (stereo not drawn) | n
COc1cc(OC)cc(C(=O)Nc2ccc3c(c2)n(C)c(=O)c(=O)n3C)c1 | n
CN1CCN([C@@H]2[C@H](O)[C@H](CO)O[C@@H]2CNC(=O)c2ccco2)CC1 | n
CN1CCNc2cc(Nc3ccncc3)ncc2C1 | n
SMILES | Pf Dd2 growth
COc1ccc(-c2[nH]ncc2CN2CC[C@H]3CC[C@@H](C2)N3)cc1 | n
CCCCN(CC)CCCNC(=O)c1cc2c(-c3ccc(OC)c(OC)c3)nn(C)c2s1 | 7.9µM
CN(C)c1ccc(-c2noc([C@@H]3CCCN3C3CCOCC3)n2)cn1 | n
O=C(c1ccccc1)N1C[C@@H]2C[C@H](C1)c1c(-c3cccnc3)ccc(=O)n1C2 | n
Cc1ccccc1NC(=O)N1CCC(N2CCCC(C(=O)N3CCCC3)C2)CC1 (stereo not drawn) | n
CCNC(=O)N1CCCCCC1c1nc(C2CC2)no1 (stereo not drawn) | n
CN(C)c1ccc2ncc(Nc3ccccc3)n2n1 | n
COc1ccc(C2=NN(CC(=O)NCc3ccccc3Cl)C(=O)CC2)cc1 | n
CNS(=O)(=O)CCNc1nc(-c2ccccn2)nc2c1c(C)nn2C | n
Cn1c(Cn2cccn2)nnc1C1CCCN(Cc2nc(C(N)=O)no2)C1 (stereo not drawn) | n
Cc1noc([C@@H](C)NS(C)(=O)=O)c1C(=O)O | n
CC(C)(C)C1CCC2(CC1)NC(=O)N(CC(=O)N1CCCCC1)C2=O (stereo not drawn) | n
c1ccc(COc2ccc(CN3CCN(C4CCNC4)CC3)cc2)cc1 (stereo not drawn) | 8.9µM
CCOc1ccc(NC(=O)c2cc(S(=O)(=O)NC3CCCC3)ccc2F)cc1 | n
CC(=O)N1CCC(Cc2ncc(C)n2C2CC2)C1 (stereo not drawn) | n
CCn1c(=O)c2cc(C(=O)NCCCN3CCC(C)CC3)sc2c2ccccc21 | n
CCN1CCN(Cc2c(O)ccc3c(=O)c(Oc4ccccc4C(C)C)c(C(F)(F)F)oc23)CC1 | 0.063µM
CNC(=O)[C@@H]1C[C@H](n2cc(CNC(=O)Nc3cccc(Cl)c3C)nn2)CN1 | n
CC(C)c1noc(-c2cccn3c(CNC(=O)C4CCC4)nnc23)n1 | n
O=c1c2ccccc2n(Cc2c(F)cccc2Cl)c(=O)n1Cc1ccccc1 | n
COCCN1Cc2[nH]nc(-c3cccc(C(F)(F)F)c3)c2CC1=O | n
COC[C@H]1CCCN1C(=O)CC[C@H]1CNC(=O)[C@@H]2[C@@H](CCN2Cc2ccccc2)N1C | n
CN(C)CC(=O)N1Cc2ccccc2CC2(CCN(CC3CCOCC3)C2)C1 (stereo not drawn) | n

Bioassay records: PubChem, National Center for Advancing Translational Sciences (NCATS)
